Source: PubChem (several laboratories)
An excerpt weighted towards active compounds, which were near 2.7% of everything screened.
CF NFkB inh: inhibitors of PAF-induced NF-kB signaling, primary screen, cell-based, GFP fluorescence, uHTS | KKLEB NF-kB-GFP reporter, GFP fluorescence overnight | 360,000 compounds, 0.86% hits | AID 588850, 2011 | inhibition, % at 5 µM;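 active means at least 50% inhibition at 5 µM, scaled per plate between neutral and stimulator controls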;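 further: PAF is a Pseudomonas aeruginosa culture filtrate used as stimulus; plate controls were PAF-stimulated DMSO wells for no effect and unstimulated DMSO wells for full effect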
MITF TRPM1 inh: inhibitors of MITF-dependent TRPM1 promoter reporter, primary screen, cell-based, SK-MEL-5, single point, luciferase; SK-MEL-5 TRPM1 promoter luciferase, 24 h; inhibition, % at 12.5 µM; 330,000 compounds, 0.83% hits;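 active means mean inhibition across replicates of 60% or more, whatever share of single replicates reaches that level; inconclusive means some that reach 60%, reason not given; inactive means mean inhibition across replicates below 60%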
Shn3 3UTR inh: reduction of Shn3 3'UTR firefly luciferase signal, primary screen, Schnurri-3 inhibitor project, cell-based, Clone20 osteoblasts, set 2 | 360,000 compounds, 0.52% hits | AID 588674, 2011 | inhibition, % at 12.5 µM | Clone20 osteoblast Shn3 3'UTR firefly luciferase, 24 h;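 active means mean inhibition of at least 75% with every replicate also reaching 75%; inconclusive means mean inhibition at least 75% but some replicate below; inactive means mean inhibition below 75%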;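 further: 0% = median of neutral control wells and 100% = pilot-screen positive control compound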
Peg3 promoter: Peg3 promoter-driven luciferase inhibitors, primary screen, cell-based, HeLa, luciferase luminescence; HeLa PEG-Prom luciferase reporter, overnight; inhibition, % at 20 µM; 360,000 compounds, 1.7% hits;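 active means inhibition of at least 50% at 20 µM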
HIF-2a block: HIF-2a reporter inhibitors, primary screen, luminescence, 786-0 RCC cells | inhibition, % at 18.8 µM | 786-0 RCC cells HIF-2a reporter, luciferase luminescence, overnight | 360,000 compounds, 0.72% hits;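 active means inhibition of the luminescence signal of 40% or more relative to plate controls, in a single-dose primary screen at 18.75 µM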
KKLEB tox: cytotoxicity in KKLEB CF airway cells, primary screen, cytotoxicity control for CF NF-kB inhibitor project, cell-based, uHTS, fluorescence assay plates; activity change (cytotoxicity), % at 5 µM; 360,000 compounds, 0.36% hits; KKLEB CF airway cells viability, ATPlite luminescence, overnight; hits give low values; cells stimulated with P. aeruginosa culture filtrate;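 active means corrected activity change at or below -50% at 5 µM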
An asterisk follows results filed as active; ? = inconclusive; . = no result given.

SMILES	CF NFkB inh	MITF TRPM1 inh	Shn3 3UTR inh	Peg3 promoter	HIF-2a block	KKLEB tox
O=C(Cc1csc(Nc2nc(=S)[nH]c3ccccc23)n1)NCCCN1CCN(c2ccccc2F)CC1	-56	66*	-2	68*	11	-32
Cc1nc(NC(=O)c2ccc3c(c2)OCO3)ccc1Br	-11	-130	-128	-281	-350	8
O=C(CN1C(=O)/C(=C\C=C\c2ccccc2)SC1=S)Nc1ccc(F)cc1	-5	-1	6	-8	6	-35
O=C(NC(c1ccc(-c2ccccc2)cc1)c1cnccn1)C1CCN(CCOc2ccc(F)cc2)CC1 (stereo unspecified)	33	.	35	50*	-12	-31
Cc1ccc(S(=O)(=O)c2cn(C)c3cc(N4CCN(C)CC4)c(F)cc3c2=O)c(C)c1	5	18	7	76*	18	-12
O=C(Nc1ccc(Oc2ccccc2)nc1)[C@H]1O[C@@H](n2ccc(=O)[nH]c2=O)[C@H](O)[C@@H]1O	-7	.	-7	3	16	-24
O=c1c(Cl)c(Cl)cnn1Cc1ccc(F)cc1	35	81*	-3	74*	14	-5
CC(=O)c1ccc(OC2(C)CCN(CCOc3ccc(C)cc3)C2)cc1 (stereo unspecified)	-25	.	-4	3	-12	8
CCc1ccc(NC(=O)NCC2CCN(Cc3cccc(Cl)c3)CC2)cc1	5	8	6	35	15	-2
CN1CCN(c2ccc(CNC(=O)C3(C)Cc4c(-c5ccc6c(c5)OCO6)ccnc4O3)cc2)CC1 (stereo unspecified)	-28	.	1	8	-4	5
Cc1ccccc1C(=O)NCCN1CCC(n2c(=O)[nH]c3ccccc32)CC1	.	.	.	.	-4	.
COc1ccc(/C=N/NC(=O)c2ccc(Cl)cc2)cc1Cn1cc(Cl)cn1	17	-12	69	12	-2	-51*
CC(=O)Nc1ccc(S(=O)(=O)c2ccnc3cc(Cl)ccc23)cc1	50	.	-6	15	31	-24
Cc1cccc(C)c1NC(=O)C1C(c2ccccc2)=Nc2ccccc2N1C(=O)c1cnccn1 (stereo unspecified)	.	.	.	.	-106	.
CN1c2ccccc2N(C)C1(C)c1ccccc1	7	17	80	-7	-1	-5
N=c1n(Cc2ccccc2)c2ccccc2n1CC(O)COc1ccccc1 (stereo unspecified)	16	38	89*	71*	6	-18
NC(N)=N/N=C/c1ccc(OCc2ccccc2)cc1	-5	-2	0	54*	-115	-12
COc1ccc(C2c3c(ncn(CCCO)c3=N)Oc3ccc4ccccc4c32)cc1 (stereo unspecified)	8	26	4	82*	18	-11
CCOc1ccccc1NC(=O)NCc1ccc2c(c1)OCO2	36	-4	-9	68*	-14	-7
Clc1ccc2nc(N3CCNCC3)nc(-c3ccccc3)c2c1	26	-17	2	101*	16	-29
CNc1nc(NCc2ccc(N(C)C)cc2)c2sccc2n1	20	.	29	-32	-13	-14
O=C(Nc1ccc(F)cc1)C(c1cc2ccccc2o1)N1CCN(c2ccncc2)CC1 (stereo unspecified)	.	.	.	.	-16	.
Cc1cccc(C)c1NC(=O)C(c1ccccc1OC(F)(F)F)N1CCC(c2ccccc2)CC1 (stereo unspecified)	.	.	.	.	5	.
Cc1ccc(C(=O)NCCNc2nc3cc(C)c(C)cc3cc2C)cc1	12	-15	0	61*	22	-12
CCCNC(=O)NS(=O)(=O)c1ccc(Cl)cc1	-6	-2	-11	-2	8	8
CCCCCc1cc(=O)oc2c(C(CCN3CCCC3)c3cc(OC)c(OC)c(OC)c3)c(OC)cc(OC)c12 (stereo unspecified)	16	95*	0	102*	3	-17
CC1/C(=N/O)CC(c2ccccc2)NC1c1ccccc1 (stereo unspecified)	0	-19	-1	14	17	-5
